Reference: PubChem BioAssay (EPA / NIEHS)
Results filed as inconclusive are left out. The source made the active and inactive calls. Rule for the calls, unless noted: active = hit-call score of the fitted dose curve at least 0.9, where 1 is the maximum; inactive = score below 0.9.

Tests used:
[1] = ATG_TCF_b_cat_CIS: Attagene CIS-FACTORIAL HepG2 Assay for human T-Cell-Factor with beta-catenin (TCF/b-cat) (AID 2282965); details: HepG2 TCF/beta-catenin cis-reporter transcription, actives raise or lower the signal
Procedure, shortened: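 Endogenous TCF/LEF activity read as reporter transcript level via RT-PCR and capillary electrophoresis fluorescence in transfected HepG2, 24 h exposure; gain or loss of signal fitted against DMSO controls.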

[2] = ATG_TAL_CIS: Attagene CIS-FACTORIAL HepG2 Assay for human TAL Basal Promoter (AID 2282966); details: HepG2 Attagene cis-factorial TAL promoter reporter; actives raise or lower the signal;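 note: background control endpoint measuring basal TAL promoter reporter mRNA not a specific factor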
Procedure, shortened: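 Fluorescence of labelled reporter cDNA fragments, resolved by capillary electrophoresis, gave the readout. Human HepG2 liver cells carried transiently transfected cis-element reporter units and were treated for 24 hours; activity was fitted bidirectionally against DMSO.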

[3] = ATG_TGFb_CIS: Attagene CIS-FACTORIAL HepG2 Assay for human Transforming Growth Factor (TGF) (AID 2282967); details: HepG2 Attagene CIS TGFb reporter, mRNA transcription; actives raise or lower the signal
Procedure, shortened: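 Cells were dosed for 24 hours, after which total RNA was reverse-transcribed and reporter sequences amplified, labeled and sized by capillary electrophoresis. Activity was fitted in both directions against DMSO.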

[4] = ATG_VDRE_CIS: Attagene CIS-FACTORIAL HepG2 Assay for human Vitamin D Receptor Element (VDRE) (AID 2282968); details: HepG2 VDRE cis-reporter transcription, actives raise or lower the signal
Procedure, shortened: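 Reporter mRNA induction, quantified by capillary electrophoresis of fluorescently labelled RT-PCR products, was read 24 h after dosing HepG2 cells carrying transiently transfected cis-regulated reporter units; gain or loss relative to DMSO.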

[5] = target: Steroid hormone receptor ERR1 (Homo sapiens) (UniProt P11474); assay: ATG_ERRa_TRANS: Attagene TRANS-FACTORIAL HepG2 Assay for human Estrogen-Related Receptor alpha (ERRa) (AID 2282971; active = hit-call score of the fitted dose curve at least 0.9, where 1 is the maximum); details: HepG2 Attagene TRANS reporter, ERRa transactivation
Procedure, shortened: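 Reporter transcript induction was quantified by RT-PCR and capillary electrophoresis of FAM-labelled, HpaI-cut products after 24 h treatment of HepG2 cells carrying transiently transfected GAL4-UAS reporter units and an exogenous ERRa-Gal4 fusion; activity scored as increase over DMSO.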

[6] = target: X-box-binding protein 1 (Homo sapiens) (UniProt P17861); assay: ATG_Xbp1_CIS: Attagene CIS-FACTORIAL HepG2 Assay for human X-box Binding Protein 1 (XBP1) (AID 2282972); details: HepG2 XBP1 cis-element reporter, Attagene multiplex; actives raise or lower the signal
Procedure, shortened: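 After a 24-hour chemical exposure of HepG2 cells carrying cis-regulated reporters, reporter mRNA levels are assessed. Quantification uses RT-PCR, 6-FAM labelling and capillary electrophoresis. Gain- or loss-of-signal is fitted against DMSO.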

[7] = target: Bile acid receptor (Homo sapiens) (UniProt Q96RI1); assay: ATG_FXR_TRANS: Attagene TRANS-FACTORIAL HepG2 Assay for Farnesoid X Receptor (FXR) (AID 2282979; active = hit-call score of the fitted dose curve at least 0.9, where 1 is the maximum;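 note: hits raise reporter mRNA above DMSO so AC50 marks FXR activation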); details: HepG2 Attagene TRANS FXR-GAL4 reporter transcription
Procedure, shortened: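 Transient transfection of HepG2 with multiplexed GAL4-UAS reporter units; exogenous FXR-GAL4 chimera. Dose 24 h → TriZol RNA → oligo(dT) RT → PCR, 6-FAM primer extension, HpaI cut → CE. Gain vs DMSO.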

[8] = ATG_M_06_TRANS: Attagene TRANS-FACTORIAL HepG2 Assay for M06 Transcription Factor (Internal Marker) (AID 2282983; active = hit-call score of the fitted dose curve at least 0.9, where 1 is the maximum); details: HepG2 Attagene TRANS M06 internal marker reporter
Procedure, shortened: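 Transfect HepG2 with MRTUs → dose compounds 24 h → isolate RNA, oligo(dT) RT → PCR with reporter primers → 6-FAM primer extension → HpaI digest → CE fragment analysis. Positive direction vs DMSO.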

[9] = ATG_M_32_TRANS: Attagene TRANS-FACTORIAL HepG2 Assay for M32 Transcription Factor (Internal Marker) (AID 2282984; active = hit-call score of the fitted dose curve at least 0.9, where 1 is the maximum;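 note: transcript level of a background control reporter unit measured by RT-PCR and capillary electrophoresis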); details: HepG2 Attagene TRANS M32 internal marker reporter
Procedure, shortened: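 Measures reporter mRNA induction in human HepG2 liver cells after 24 h chemical treatment. Transcripts from transiently transfected GAL4-UAS reporter units are amplified, fluorescently labelled and sized by capillary electrophoresis; gain of signal relative to DMSO.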

[10] = target: Transcriptional activator Myb (Homo sapiens) (UniProt P10242); assay: ATG_Myb_CIS: Attagene CIS-FACTORIAL HepG2 Assay for human Myeloblastosis (Myb) Proto-Oncogene Transcription Factor (AID 2282986); details: HepG2 Attagene CIS-FACTORIAL Myb reporter transcription; actives raise or lower the signal
Procedure, shortened: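 HepG2 cells were transiently transfected with cis-regulated multiple reporter transcription units reflecting endogenous Myb activity, then exposed to compound for 24 hours. Reporter mRNA was measured by RT-PCR with capillary electrophoresis; bidirectional fitting versus DMSO baseline.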

[11] = target: Estrogen receptor (Homo sapiens) (UniProt P03372); assay: ATG_ERa_TRANS: Attagene TRANS-FACTORIAL HepG2 Assay for human Estrogen Receptor alpha (ERa) (AID 2282970; active = hit-call score of the fitted dose curve at least 0.9, where 1 is the maximum); details: HepG2 Attagene TRANS ERa GAL4 reporter, mRNA
Procedure, shortened: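 Human liver HepG2, transient transfection of multiple GAL4-UAS reporter units; TRANS format (exogenous NR-Gal4 chimera). 24 h dosing. Readout: reporter mRNA, RT-PCR, 6-FAM primer extension, HpaI digest, capillary electrophoresis. Positive direction vs DMSO.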

[12] = ATG_GAL4_TRANS: Attagene TRANS-FACTORIAL HepG2 Assay for GAL4 (Internal Marker) (AID 2282976; active = hit-call score of the fitted dose curve at least 0.9, where 1 is the maximum); details: HepG2 Attagene TRANS GAL4 internal marker reporter
Procedure, shortened: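 First, HepG2 cells were transfected with reporter units under GAL4-UAS control. Next, they were treated with chemical for 24 h. Finally, RNA was reverse-transcribed, PCR-amplified, FAM-labelled and resolved by capillary electrophoresis, with induction scored against DMSO.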

[13] = target: Oxysterols receptor LXR-beta (Homo sapiens) (UniProt P55055); assay: ATG_LXRb_TRANS: Attagene TRANS-FACTORIAL HepG2 Assay for human Liver X Receptor beta (LXRb) (AID 2282981; active = hit-call score of the fitted dose curve at least 0.9, where 1 is the maximum); details: HepG2 Attagene TRANS GAL4-LXRb reporter, mRNA
Procedure, shortened: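 Transient transfection HepG2 (multiplexed RTUs, GAL4-UAS); NR-Gal4 chimera; 24 h exposure; RNA → RT-PCR → 6-FAM primer extension → HpaI → CE; increase vs DMSO.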

[14] = target: Hepatocyte nuclear factor 4-alpha (Homo sapiens) (UniProt P41235); assay: ATG_HNF4a_TRANS: Attagene TRANS-FACTORIAL HepG2 Assay for human Hepatocyte Nuclear Factor 4 alpha (HNF4a) (AID 2282982; active = hit-call score of the fitted dose curve at least 0.9, where 1 is the maximum); details: HepG2 HNF4a transactivation reporter, mRNA readout
Procedure, shortened: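 Readout is fluorescent reporter-transcript fragments resolved by capillary electrophoresis after RT-PCR from HepG2 cells dosed for 24 h. Cells carried transfected GAL4-UAS reporter constructs measuring exogenous NR-GAL4 chimera activity; DMSO served as baseline.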

[15] = target: Nuclear receptor subfamily 4 group A member 2 (Homo sapiens) (UniProt P43354); assay: ATG_NURR1_TRANS: Attagene TRANS-FACTORIAL HepG2 Assay for human Nuclear Receptor Related Protein 1 (NURR1) (AID 2282985; active = hit-call score of the fitted dose curve at least 0.9, where 1 is the maximum); details: HepG2 Attagene TRANS reporter, mRNA readout
Procedure, shortened: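 Transient transfection of HepG2, human liver cells, with multiple GAL4-UAS reporter transcription units. Cells dosed 24 h, RNA isolated, reverse-transcribed, PCR-amplified, FAM-labelled, HpaI-digested, sized by capillary electrophoresis. DMSO served as negative control.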

[16] = target: Glucocorticoid receptor (Homo sapiens) (UniProt P04150); assay: ATG_GR_TRANS: Attagene TRANS-FACTORIAL HepG2 Assay for human Glucocorticoid Receptor (GR) (AID 2282978; active = hit-call score of the fitted dose curve at least 0.9, where 1 is the maximum;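 note: activators score as hits since higher reporter transcript over DMSO is fitted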); details: HepG2 Attagene TRANS GR reporter, mRNA transcription
Procedure, shortened: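 HepG2 cells transiently transfected with multiplexed reporter units in which chimeric NR-GAL4 proteins drive GAL4-UAS reporters; 24 h compound exposure. Reporter mRNA measured by RT-PCR, 6-FAM labelling, HpaI digestion and capillary electrophoresis; gain-of-signal fitted versus DMSO.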

[17] = target: Estrogen-related receptor gamma (Homo sapiens) (UniProt P62508); assay: ATG_ERRg_TRANS: Attagene TRANS-FACTORIAL HepG2 Assay for human Estrogen-Related Receptor gamma (ERRg) (AID 2282977; active = hit-call score of the fitted dose curve at least 0.9, where 1 is the maximum;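 note: hits increase reporter signal over DMSO so potencies reflect activators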); details: HepG2 Attagene TRANS reporter, ERRg transactivation
Procedure, shortened: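 Transfect HepG2 with multiple GAL4-UAS reporter transcription units; dose chemicals 24 h; isolate RNA, reverse-transcribe with oligo(dT), PCR-amplify, label with 6-FAM, digest with HpaI; size fragments by capillary electrophoresis. DMSO serves as negative control.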

[18] = target: Oxysterols receptor LXR-alpha (Homo sapiens) (UniProt Q13133); assay: ATG_LXRa_TRANS: Attagene TRANS-FACTORIAL HepG2 Assay for human Liver X Receptor alpha (LXRa) (AID 2282980; active = hit-call score of the fitted dose curve at least 0.9, where 1 is the maximum); details: HepG2 Attagene TRANS reporter, LXRa transactivation
Procedure, shortened: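 Transfect HepG2 with GAL4-UAS multiplex reporter constructs (TRANS format, chimeric receptor-GAL4); treat 24 h; extract RNA, reverse-transcribe, PCR-amplify, FAM-label, HpaI-digest; resolve fragments by capillary electrophoresis. Upward response vs DMSO.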

[19] = ATG_M_19_TRANS: Attagene TRANS-FACTORIAL HepG2 Assay for M19 Transcription Factor (Internal Marker) (AID 2282974; active = hit-call score of the fitted dose curve at least 0.9, where 1 is the maximum); details: HepG2 Attagene TRANS-FACTORIAL M19 internal marker reporter
Procedure, shortened: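 HepG2 cells transiently transfected with multiple GAL4-UAS reporter transcription units were exposed to chemicals for 24 h. Reporter mRNA was read by RT-PCR, 6-FAM primer extension, HpaI digestion and capillary electrophoresis; gain of signal fitted relative to DMSO.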

Measured: AC50

Chain of Estrogen receptor (Homo sapiens) (P03372 whole entry, looked up, the tested form may be a part): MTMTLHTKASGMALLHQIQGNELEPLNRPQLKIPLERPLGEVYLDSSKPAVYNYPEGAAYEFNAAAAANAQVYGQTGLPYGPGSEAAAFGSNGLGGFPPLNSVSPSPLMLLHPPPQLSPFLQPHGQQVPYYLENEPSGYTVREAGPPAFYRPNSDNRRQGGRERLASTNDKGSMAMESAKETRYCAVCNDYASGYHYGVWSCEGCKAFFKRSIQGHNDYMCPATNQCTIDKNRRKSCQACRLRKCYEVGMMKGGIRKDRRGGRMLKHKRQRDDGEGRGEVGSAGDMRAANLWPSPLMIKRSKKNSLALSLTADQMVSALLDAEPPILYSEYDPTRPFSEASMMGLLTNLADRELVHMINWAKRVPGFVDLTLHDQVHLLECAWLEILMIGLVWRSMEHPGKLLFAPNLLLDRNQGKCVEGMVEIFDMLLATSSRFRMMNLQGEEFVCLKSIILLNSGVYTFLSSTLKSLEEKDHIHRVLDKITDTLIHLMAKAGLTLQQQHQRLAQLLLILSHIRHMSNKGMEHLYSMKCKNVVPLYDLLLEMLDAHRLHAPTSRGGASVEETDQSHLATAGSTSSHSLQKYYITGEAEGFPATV
Chain of Nuclear receptor subfamily 4 group A member 2 (Homo sapiens) (P43354 whole entry, looked up, the tested form may be a part): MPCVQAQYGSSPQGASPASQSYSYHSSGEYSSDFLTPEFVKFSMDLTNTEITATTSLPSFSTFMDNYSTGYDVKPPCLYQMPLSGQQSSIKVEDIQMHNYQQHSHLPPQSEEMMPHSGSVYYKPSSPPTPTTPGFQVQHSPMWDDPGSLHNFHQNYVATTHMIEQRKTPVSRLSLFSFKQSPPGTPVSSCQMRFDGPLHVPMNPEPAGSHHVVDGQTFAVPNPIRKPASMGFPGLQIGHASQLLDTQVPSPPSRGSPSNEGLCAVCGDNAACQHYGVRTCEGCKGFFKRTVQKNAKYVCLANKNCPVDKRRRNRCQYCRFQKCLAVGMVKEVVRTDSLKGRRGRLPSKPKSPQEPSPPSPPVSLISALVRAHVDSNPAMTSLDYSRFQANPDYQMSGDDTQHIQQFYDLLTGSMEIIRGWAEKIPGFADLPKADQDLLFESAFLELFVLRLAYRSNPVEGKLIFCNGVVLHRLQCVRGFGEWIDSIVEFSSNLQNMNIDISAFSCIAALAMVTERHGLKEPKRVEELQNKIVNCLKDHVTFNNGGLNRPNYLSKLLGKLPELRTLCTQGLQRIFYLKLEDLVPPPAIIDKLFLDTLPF
Chain of Hepatocyte nuclear factor 4-alpha (Homo sapiens) (P41235 whole entry, looked up, the tested form may be a part): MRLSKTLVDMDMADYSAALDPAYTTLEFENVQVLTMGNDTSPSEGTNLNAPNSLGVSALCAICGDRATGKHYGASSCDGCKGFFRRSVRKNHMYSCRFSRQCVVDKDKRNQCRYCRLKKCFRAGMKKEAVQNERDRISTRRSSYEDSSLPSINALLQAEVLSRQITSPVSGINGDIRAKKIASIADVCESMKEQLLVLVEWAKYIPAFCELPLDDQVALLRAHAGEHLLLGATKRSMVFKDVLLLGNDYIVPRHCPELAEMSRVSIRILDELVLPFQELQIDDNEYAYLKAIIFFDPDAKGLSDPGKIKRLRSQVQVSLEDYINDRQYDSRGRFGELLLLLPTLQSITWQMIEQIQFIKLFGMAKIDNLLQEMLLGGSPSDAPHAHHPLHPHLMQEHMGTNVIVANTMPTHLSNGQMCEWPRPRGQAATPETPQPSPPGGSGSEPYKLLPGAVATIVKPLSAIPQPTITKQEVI
Chain of X-box-binding protein 1 (Homo sapiens) (P17861 whole entry, looked up): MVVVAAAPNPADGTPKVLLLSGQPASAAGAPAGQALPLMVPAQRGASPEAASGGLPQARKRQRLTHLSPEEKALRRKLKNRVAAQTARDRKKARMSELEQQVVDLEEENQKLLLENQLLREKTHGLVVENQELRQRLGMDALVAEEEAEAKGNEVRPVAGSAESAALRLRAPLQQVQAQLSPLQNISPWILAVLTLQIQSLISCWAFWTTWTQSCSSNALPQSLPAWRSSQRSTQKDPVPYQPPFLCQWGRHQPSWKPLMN
Chain of Oxysterols receptor LXR-beta (Homo sapiens) (P55055 whole entry, looked up, the tested form may be a part): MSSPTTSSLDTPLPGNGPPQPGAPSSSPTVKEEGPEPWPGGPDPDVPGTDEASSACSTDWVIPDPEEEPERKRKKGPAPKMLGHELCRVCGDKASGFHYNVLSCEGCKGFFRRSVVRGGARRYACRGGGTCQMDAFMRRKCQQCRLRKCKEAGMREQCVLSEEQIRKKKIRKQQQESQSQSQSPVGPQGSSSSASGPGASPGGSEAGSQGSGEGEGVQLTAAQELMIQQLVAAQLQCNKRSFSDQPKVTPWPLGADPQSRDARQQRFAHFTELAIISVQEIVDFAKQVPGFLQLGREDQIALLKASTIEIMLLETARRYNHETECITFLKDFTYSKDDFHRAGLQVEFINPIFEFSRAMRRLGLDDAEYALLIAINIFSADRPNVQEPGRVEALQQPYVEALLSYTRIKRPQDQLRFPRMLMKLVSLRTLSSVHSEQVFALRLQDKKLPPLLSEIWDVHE
Chain of Glucocorticoid receptor (Homo sapiens) (P04150 whole entry, looked up, the tested form may be a part): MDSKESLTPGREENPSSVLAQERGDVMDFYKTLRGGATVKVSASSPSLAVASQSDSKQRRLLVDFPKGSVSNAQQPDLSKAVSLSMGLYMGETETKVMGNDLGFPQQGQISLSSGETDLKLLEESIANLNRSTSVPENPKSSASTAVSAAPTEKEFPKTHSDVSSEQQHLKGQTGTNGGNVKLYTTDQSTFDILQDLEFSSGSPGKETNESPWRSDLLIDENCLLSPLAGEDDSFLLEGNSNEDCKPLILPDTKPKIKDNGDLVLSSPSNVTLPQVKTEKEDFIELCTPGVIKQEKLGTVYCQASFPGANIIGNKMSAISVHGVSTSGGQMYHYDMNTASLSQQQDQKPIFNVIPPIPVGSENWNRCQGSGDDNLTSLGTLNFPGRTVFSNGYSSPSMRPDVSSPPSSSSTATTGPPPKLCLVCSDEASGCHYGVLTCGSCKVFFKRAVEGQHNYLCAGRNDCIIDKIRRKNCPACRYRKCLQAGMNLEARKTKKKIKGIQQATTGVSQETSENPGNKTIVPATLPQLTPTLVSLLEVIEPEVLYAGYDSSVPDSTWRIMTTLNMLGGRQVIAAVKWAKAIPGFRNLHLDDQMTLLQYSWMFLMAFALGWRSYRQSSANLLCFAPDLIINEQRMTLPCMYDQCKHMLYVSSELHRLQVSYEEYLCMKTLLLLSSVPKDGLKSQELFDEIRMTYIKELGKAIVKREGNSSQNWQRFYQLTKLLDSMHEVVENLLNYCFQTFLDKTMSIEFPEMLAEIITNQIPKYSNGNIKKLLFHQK
Chain of Transcriptional activator Myb (Homo sapiens) (P10242 whole entry, looked up): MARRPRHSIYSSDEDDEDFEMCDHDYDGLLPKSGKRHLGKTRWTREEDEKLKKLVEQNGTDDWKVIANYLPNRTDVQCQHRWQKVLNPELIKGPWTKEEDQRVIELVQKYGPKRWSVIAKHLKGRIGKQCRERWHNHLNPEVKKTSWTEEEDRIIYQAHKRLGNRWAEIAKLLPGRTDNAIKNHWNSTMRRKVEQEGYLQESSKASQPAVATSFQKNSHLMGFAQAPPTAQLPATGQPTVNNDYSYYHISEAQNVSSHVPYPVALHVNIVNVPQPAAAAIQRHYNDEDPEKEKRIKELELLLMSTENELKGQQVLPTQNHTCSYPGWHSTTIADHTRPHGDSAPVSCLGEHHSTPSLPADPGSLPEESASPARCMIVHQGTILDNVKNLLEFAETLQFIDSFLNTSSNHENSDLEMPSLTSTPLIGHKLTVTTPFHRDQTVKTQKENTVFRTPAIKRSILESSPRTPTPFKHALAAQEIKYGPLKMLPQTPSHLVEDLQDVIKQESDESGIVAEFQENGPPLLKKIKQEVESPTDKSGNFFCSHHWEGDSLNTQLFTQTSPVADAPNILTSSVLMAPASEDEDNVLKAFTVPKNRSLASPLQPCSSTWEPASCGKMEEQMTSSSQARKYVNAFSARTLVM
Chain of Bile acid receptor (Homo sapiens) (Q96RI1 whole entry, looked up, the tested form may be a part): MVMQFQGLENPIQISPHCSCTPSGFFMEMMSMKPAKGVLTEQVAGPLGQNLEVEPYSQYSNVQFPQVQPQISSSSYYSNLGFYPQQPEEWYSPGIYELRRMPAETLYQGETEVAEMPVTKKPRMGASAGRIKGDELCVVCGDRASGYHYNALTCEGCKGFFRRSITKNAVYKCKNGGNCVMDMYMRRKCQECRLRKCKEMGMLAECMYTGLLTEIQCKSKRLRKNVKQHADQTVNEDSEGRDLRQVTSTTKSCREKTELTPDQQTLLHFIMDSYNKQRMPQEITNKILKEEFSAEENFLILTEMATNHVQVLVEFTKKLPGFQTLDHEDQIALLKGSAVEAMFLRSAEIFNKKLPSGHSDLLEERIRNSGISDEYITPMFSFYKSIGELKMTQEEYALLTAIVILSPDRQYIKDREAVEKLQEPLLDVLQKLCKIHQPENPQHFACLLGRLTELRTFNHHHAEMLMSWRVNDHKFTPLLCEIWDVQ
Chain of Oxysterols receptor LXR-alpha (Homo sapiens) (Q13133 whole entry, looked up, the tested form may be a part): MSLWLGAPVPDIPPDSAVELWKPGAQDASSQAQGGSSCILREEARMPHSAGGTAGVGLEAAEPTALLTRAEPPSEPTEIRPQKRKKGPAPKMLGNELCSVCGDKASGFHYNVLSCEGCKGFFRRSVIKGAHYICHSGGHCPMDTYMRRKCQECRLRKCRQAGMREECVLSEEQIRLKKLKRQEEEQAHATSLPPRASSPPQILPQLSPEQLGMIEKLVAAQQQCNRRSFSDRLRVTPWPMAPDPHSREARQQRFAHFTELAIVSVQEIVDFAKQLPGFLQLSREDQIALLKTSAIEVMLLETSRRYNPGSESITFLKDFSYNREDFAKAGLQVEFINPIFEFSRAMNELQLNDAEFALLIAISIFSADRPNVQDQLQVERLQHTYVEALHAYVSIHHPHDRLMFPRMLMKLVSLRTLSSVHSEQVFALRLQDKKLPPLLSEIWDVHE

CCn1cc(C(=O)O)c(=O)c2ccc(C)nc21
inactive: [1] | [2] | [3] | [4] | [5] | [6] | [7] | [8] | [9] | [10]

CCOC(=O)CCCCCCCCC(=O)OCC
not listed: [5] | [7] | [16] | [17] | [18] | [19]
inactive: all other assays above

CC(C)(O)CCc1ccccc1
not listed: [5] | [9] | [12] | [17] | [18] | [19]
inactive: all other assays above

C=COCC1CCC(COC=C)CC1 (stereo not drawn)
not listed: [5] | [7] | [8] | [13] | [14] | [19]
inactive: all other assays above

CC(C)(C)c1cccc(O)c1
inactive: [1] | [2] | [3] | [6] | [16] | [13] | [8] | [15] | [10]
active: [4] 28.1 µM | [11] 14.7 µM

CCCCCC(=O)O[C@]1(C(C)=O)CC[C@H]2[C@@H]3CCC4=CC(=O)CC[C@]4(C)[C@H]3CC[C@@]21C
active: [2] 13.4 µM | [4] 61.2 µM | [16] 476 nM | [15] 8.77 µM
not listed: [5] | [11] | [14] | [17] | [19]
inactive: all other assays above

NC(=O)c1cccnc1
not listed: [5] | [8] | [11] | [12] | [13] | [17] | [18]
inactive: all other assays above

CCCCCC1CCC(=O)O1 (stereo not drawn)
inactive: [1] | [2] | [3] | [4] | [6] | [16] | [15] | [10]

OCCCO
not listed: [5] | [7] | [11] | [13] | [17] | [18] | [19]
inactive: all other assays above

O=[N+]([O-])c1cc(N(CCO)CCO)ccc1NCCO
inactive: [1] | [2] | [3] | [4] | [6] | [19] | [14] | [8] | [9] | [10]

CC(C)(C)C1CCC(O)CC1 (stereo not drawn)
inactive: [1] | [2] | [3] | [4] | [6] | [19] | [18] | [13] | [8] | [10]

c1coc(CNc2ncnc3nc[nH]c23)c1
not listed: [5] | [7] | [11] | [12] | [17] | [18] | [19]
inactive: all other assays above

CC1=CC[C@@H]2C[C@H]1C2(C)C
inactive: [1] | [2] | [3] | [4] | [6] | [18] | [13] | [8] | [15] | [10]

CCCCN(CCCC)CCCCCCN(CCCC)CCCC
inactive: [1] | [2] | [3] | [4] | [6] | [19] | [18] | [13] | [9] | [10]

CNC(=C[N+](=O)[O-])NCCSCc1ccc(CN(C)C)o1
not listed: [5] | [7] | [11] | [12] | [14] | [16] | [17]
inactive: all other assays above

CCCCCCCCOC(C)=O
not listed: [5] | [7] | [9] | [11] | [12] | [16] | [17] | [19]
inactive: all other assays above

c1ccc(Cc2ccccc2)cc1
not listed: [5] | [7] | [11] | [16] | [17] | [18]
inactive: all other assays above

CCCCCCCCCCO[C@@H]1O[C@H](CO)[C@@H](O)[C@H](O)[C@H]1O
inactive: [1] | [2] | [3] | [4] | [6] | [19] | [15] | [10]

CCNC(=S)NCC
not listed: [5] | [7] | [11] | [12] | [14] | [16] | [17] | [19]
inactive: all other assays above

C=C(C)C(=O)OCCOCCOC(=O)C(=C)C
not listed: [5] | [7] | [11] | [13] | [14] | [15] | [16] | [18]
inactive: all other assays above

CC(CCO)CC(C)(C)C (stereo not drawn)
not listed: [5] | [7] | [11] | [12] | [13] | [17]
inactive: all other assays above

CCCO
not listed: [5] | [7] | [11] | [12] | [13] | [14] | [16] | [17]
inactive: all other assays above
